# From the supplement of paper PMC12669032
# A number with no mark means an inactive call.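 Rule for the calls: active = AUC reduced over 20% with Padj below 0.05 in at least 2 of 3 replicates; inactive = otherwise.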
# What was measured:
# Test in all cases: growth AUC relative to DMSO control (median of replicates) (fraction); higher = more growth (less inhibition), active = hit call of the paper
# Conditions in all cases: 20 µM; 24 h
# Akkermansia muciniphila = test system: Akkermansia muciniphila
# Procedure, shortened: (§1)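 Gut bacteria were grown singly in mGAM at 37 °C without oxygen, from OD600 0.05, alongside 20 µM compound in 1% DMSO, and OD600 was read each hour for 24 h. Area under the growth curve was normalised to the median of solvent-only wells per plate, or to row and column medians on the industrial chemical plate. The minimum OD was set to 0 beforehand, and the reported value is the median of three biological replicates grown on separate days.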
# Bacteroides caccae = test system: Bacteroides caccae
# Procedure, shortened: as §1
# Bacteroides clarus = test system: Bacteroides clarus
# Procedure, shortened: as §1
# Bacteroides dorei = test system: Bacteroides dorei
# Procedure, shortened: as §1
# Bacteroides stercoris = test system: Bacteroides stercoris
# Procedure, shortened: as §1
# [1] = test system: Bacteroides thetaiotaomicron
# Procedure, shortened: as §1
# Bacteroides uniformis = test system: Bacteroides uniformis
# Procedure, shortened: as §1
# [2] = test system: Bifidobacterium longum subsp. longum
# Procedure, shortened: as §1
# Clostridium difficile = test system: Clostridium difficile
# Procedure, shortened: as §1
# Collinsella aerofaciens = test system: Collinsella aerofaciens
# Procedure, shortened: as §1
# Coprococcus comes = test system: Coprococcus comes
# Procedure, shortened: as §1
# Escherichia coli ED1a = test system: Escherichia coli ED1a
# Procedure, shortened: as §1
# Escherichia coli IAI1 = test system: Escherichia coli IAI1
# Procedure, shortened: as §1
# Eubacterium rectale = test system: Eubacterium rectale
# Procedure, shortened: as §1
# [3] = test system: Fusobacterium nucleatum subsp. animalis
# Procedure, shortened: as §1
# Lactobacillus gasseri = test system: Lactobacillus gasseri
# Procedure, shortened: as §1
# Lactobacillus paracasei = test system: Lactobacillus paracasei
# Procedure, shortened: as §1
# Odoribacter splanchnicus = test system: Odoribacter splanchnicus
# Procedure, shortened: as §1
# [4] = test system: Parabacteroides distasonis
# Procedure, shortened: as §1
# Parabacteroides merdae = test system: Parabacteroides merdae
# Procedure, shortened: as §1
Structure (SMILES),growth AUC (Akkermansia muciniphila),growth AUC (Bacteroides caccae),growth AUC (Bacteroides clarus),growth AUC (Bacteroides dorei),growth AUC (Bacteroides stercoris),growth AUC [1],growth AUC (Bacteroides uniformis),growth AUC [2],growth AUC (Clostridium difficile),growth AUC (Collinsella aerofaciens),growth AUC (Coprococcus comes),growth AUC (Escherichia coli ED1a),growth AUC (Escherichia coli IAI1),growth AUC (Eubacterium rectale),growth AUC [3],growth AUC (Lactobacillus gasseri),growth AUC (Lactobacillus paracasei),growth AUC (Odoribacter splanchnicus),growth AUC [4],growth AUC (Parabacteroides merdae)
O=C(NC(=O)c1c(F)cccc1F)Nc1ccc(Oc2ccc(C(F)(F)F)cc2Cl)cc1F,1.02,1.02,0.984,1.02,1.02,1,0.996,1.05,1.02,1.08,1,1.03,1.03,0.994,0.951,1.21,0.974,0.978,0.988,1
CC1(C)C(C=C(Cl)Cl)[C@@H]1C(=O)O[C@@H](C#N)c1ccc(F)c(Oc2ccccc2)c1 (stereo not given in full),0.998,0.986,1.01,1.01,0.992,1,0.976,0.983,0.996,0.96,0.984,0.956,1,1,0.878,0.823,0.99,1.01,1.03,0.991
CNC(=O)Oc1cc(C)c(S(C)(=O)=O)c(C)c1,0.967,1.02,0.963,0.995,0.995,0.97,0.97,0.985,0.998,1.01,0.98,0.981,0.963,0.971,1.05,0.999,1.02,1.01,1.05,1.02
CCN(CC)C(=O)SCc1ccc(Cl)cc1,0.879,0.98,0.954,0.978,1.12,0.91,0.973,0.948,1.02,0.948,0.966,1.01,1.01,0.921,0.957,1.08,0.879,0.937,0.943,0.972
CC(=O)O.NC(N)=NCCCCCCCCNCCCCCCCCN=C(N)N,0.836,0.279 (active),0.442 (active),0.638 (active),0.186 (active),0.0333 (active),0.115 (active),0.136 (active),0.984,0.618 (active),0.64 (active),1,0.928,0.0294 (active),0.871,0.874,0.961,0.0478 (active),0.132 (active),0.0209 (active)
O=[N+]([O-])c1ccc(O)c([N+](=O)[O-])c1,1.07,0.987,0.939,0.98,0.867,0.889,0.946,1,0.973,0.992,0.904,0.998,0.998,1.02,0.927,1.06,0.97,0.673,0.948,0.985
CON(C)C(=O)Nc1ccc(Cl)c(Cl)c1,0.949,1.05,1,1.04,0.954,1,1,0.953,0.999,1.06,1,1.02,0.977,0.95,0.936,1.01,0.996,0.981,1.01,1
COC(=O)C(C)N(C(=O)c1ccco1)c1c(C)cccc1C (stereo not given),1.07,0.872,0.984,0.85,0.985,0.727 (active),0.88,1.1,0.941,0.913,0.96,0.971,0.981,1.06,1.04,0.86,1.06,0.938,1,0.918
N#Cc1nn(-c2c(Cl)cc(C(F)(F)F)cc2Cl)c(N)c1S(=O)(=O)C(F)(F)F,1.09,0.823,0.966,0.961,1.16,0.996,0.961,0.936,0.866,1.03,0.968,1.04,1.02,0.945,1.01,1.01,0.929,0.978,0.904,0.97
